Screens from PubChem.
Sampled rows, rich in hits. Any-hit rate of the full collection: about 7.7%.
TbPYK inhibitor = qHTS of Trypanosoma Brucei Inhibitors; pyruvate kinase (Trypanosoma brucei), Q57TT1; TbPYK enzyme, Kinase-Glo Plus ATP luminescence, 45 min; Potency, µM (doses to about 76.8 µM), without a hit: at the highest dose activity, negative = inhibition, actives largely listed as inhibitors; 410,000 compounds, 0.12% hits; further: potency means the concentration at half of the fitted maximal effect; nearly all actives have a fitted effect of over 50% in size
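ADP (130 uM final) triggers the TbPYK reaction after compound addition; incubation is 45 min at room temperature. Kinase-Glo Plus is then added and luminescence imaged. Normalized data are fitted to concentration-effect curves.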
FMDV antiviral = High Throughput Screening for Foot and Mouth Disease Virus Antivirals; FMDV antiviral cell-based qHTS; Potency, µM (highest dose often 57.9 µM), without a hit: top-dose activity change, negative = inhibition, actives largely listed as inhibitors; 410,000 compounds, 1.2% hits; calls by dose curve; tested in HEK293T cells; further: read-out not given here; potency means the concentration at half of the fitted maximal effect; nearly all actives have a fitted effect of over 45% in size
RE007 growth inh = qHTS Assay for Inhibitors of the HIV-1 protein Vpr | S. pombe RE007 Vpr strain, BacTiter-Glo ATP luminescence, 24 h | Potency, µM (series often up to 92.2 µM), for the others: top-dose activity change, negative = less growth, actives largely listed as inhibitors | 360,000 compounds, 0.21% hits; active means well fitted falling curve with a large enough effect; inconclusive means small, poorly fitted or top-dose-only effect; inactive means no such curve, though single readings can be large or run the other way; further: potency means the concentration at half of the fitted maximal effect; nearly all actives have a fitted effect of over 50% in size
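Fission yeast strain RE007, carrying one chromosomally integrated HIV-1 vpr copy, was seeded at OD 0.01 in PMG+AL medium with 23 nL pinned compound. After 24 h at 30 °C and 99% humidity, viability was read by BacTiter-Glo luminescence.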
FBPA Giardia inh = qHTS Assay for Inhibitors of Fructose-1,6-bisphosphate Aldolase from Giardia Lamblia | A8B2U2 | 290,000 compounds, 0.71% hits | AID 2451, 2010 | Potency, µM (highest dose often 59.6 µM), without a hit: at the highest dose activity, negative = inhibition, usual class: inhibitors | purified Giardia FBPA; further: potency means the concentration at half of the fitted maximal effect; nearly all actives have a fitted effect of over 55% in size
Target sequence (A8B2U2 whole entry, looked up): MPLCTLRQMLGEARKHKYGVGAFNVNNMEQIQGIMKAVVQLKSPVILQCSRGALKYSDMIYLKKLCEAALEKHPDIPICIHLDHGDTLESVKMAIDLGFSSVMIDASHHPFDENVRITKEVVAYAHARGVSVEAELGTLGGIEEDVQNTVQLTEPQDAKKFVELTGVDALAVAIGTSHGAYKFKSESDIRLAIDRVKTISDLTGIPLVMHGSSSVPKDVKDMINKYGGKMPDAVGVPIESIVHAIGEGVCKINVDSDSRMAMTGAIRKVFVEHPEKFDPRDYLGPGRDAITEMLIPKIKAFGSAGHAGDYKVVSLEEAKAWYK
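Giardia FBPA (40 nM reagent) was preincubated 10 min at RT with compound (up to 57.5 uM final), then substrate plus GAPDH/TPI/NAD/arsenate coupling system with diaphorase/resazurin was added; resorufin fluorescence (525/598 nm) was read after 20 min.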
Sm TGR block = qHTS Assay for the Inhibitors of Schistosoma Mansoni Peroxiredoxins; Potency, µM (highest dose often 114 µM), for inactives: at the top dose activity change, negative = inhibition, most hits filed as inhibitors; 360,000 compounds, 3% hits; AID 485364, 2010; Schistosoma mansoni thioredoxin glutathione reductase (TGR), Q962Y6; purified TGR, DTNB reduction, TNB absorbance 405 nm; further: potency means the concentration at half of the fitted maximal effect; nearly all actives have a fitted effect of over 60% in size
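First, TGR (20 nM dispensed) and NADPH were mixed with compound. Second, a 15 min room-temperature incubation followed. Third, further NADPH and then DTNB were added to start the reaction. Finally, TNB absorbance was monitored kinetically.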
HCMV inh = qHTS Assay for inhibitors of the human cytomegalovirus (HCMV). activity change, negative = inhibition, % at 57.5 µM. 410,000 compounds, 4.5% hits. HFF cells, HCMV-luciferase reporter, 72 h; stronger effect = lower value; in the data active means activity change below about -60%; inconclusive means no clear call, values can overlap the other calls; inactive means above about -39%
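Inhibition of viral replication was scored as loss of reporter luminescence in HFFs infected with HCMV-luciferase (MOI 1 PFU/cell) for 72 h; compounds tested at 2 doses, normalized to buffer and Salinomycin controls.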
* marks the source's active call; other numbers are inactive results; ? = inconclusive; / = not tested or not shown; + = active, no number; ! = not active in a repeat; [ ] = remark or other dose. Unless noted, the call rests on the fitted dose curve; in most records, active means well fitted curve in the direction sought with a large enough effect; inconclusive means small, poorly fitted or top-dose-only effect, or another doubt; inactive means no such curve, though single readings can be large; an effect the other way counts as inactive or inconclusive. On the % scale 0 is the no-effect control and ±100 the full control effect.

SMILES	TbPYK inhibitor	FMDV antiviral	RE007 growth inh	FBPA Giardia inh	Sm TGR block	HCMV inh
COc1ccc(/C=N/N2C(=O)CSC2=S)cc1	1.2%	/	-10.2%	-23.0%	?	21.5
Cn1cc(CCNC(=O)N2CCOC2=O)c2ccccc21	/	/	/	/	/	17.9
COc1ccc(-c2cc(=Nc3c(C)n(C)n(-c4ccccc4)c3=O)c3ccccc3o2)cc1	-0.4%	-4.1%	-15.5%	-16.9%	?	89.0
O=c1[nH]c(CSc2nc3ccccc3[nH]2)nc2c1cnn2-c1ccccc1	-3.5%	22.4µM*	7.2%	5.2%	-1.9%	-85.6*
COc1cc(C(=O)Nc2ccc3nc4n(c(=O)c3c2)CCCCC4)cc(OC)c1OC	-0.7%	10µM*!	-8.5%	/	-13.3%	9.2
Cn1c(=O)c([N+](=O)[O-])c(Cl)c2ccccc21	-16.7%	14.1µM*	-5.4%	-10.2%	0.447µM*	-70.8*
COc1ccc2c(c1)CC(C(=O)N1CCC(C(N)=O)CC1)CO2 (stereo unspecified)	-2.8%	-6.7%	/	/	-3.5%	-3.7
COc1ccc(OC)c(NC2=C(c3ccccc3)C(=O)c3ccccc32)c1	-6.6%	-20.3%	/	/	35.5µM*	-62.5*
COc1ccc(Cl)cc1NC(=O)CN(C)C1CCS(=O)(=O)C1 (stereo unspecified)	0.2%	-6.7%	6.6%	/	50.1µM*	24.6
COc1ccc2c(c1)O[C@@H](c1cccc(C(F)(F)F)c1)[C@H](OC(=O)NS(=O)(=O)c1ccc(F)cc1)C2=O	/	/	/	-1.4%	/	/
COc1ccc(-c2cc3nc(NCc4ccc(N(C)C)cc4)n(C)c(=O)c3s2)cc1OC	0.1%	28.2µM*	1.5%	/	/	?
COc1ccc(N2C(=O)CC(Sc3n[nH]c(-c4ccccc4)n3)C2=O)cc1 (stereo unspecified)	-20.4%	-14.1%	17.8µM*	-20.1%	0.316µM*	14.9
CCN1CCN(CC(=O)Nc2ccc(C(C)=O)cc2)CC1	3.8%	0.0%	0.6%	?	?	-9.3
CC(=O)N(Cc1ccc(F)cc1)C1=C(NCCc2ccccc2)C(=O)c2ccccc2C1=O	1.3%	25.1µM*	?	?	?	-99.8*
CSc1nc(SCCO)c2sc3nc(-c4ccco4)c4c(c3c2n1)CC(C)(C)OC4	13.0%	-20.5%	-23.6%	-10.8%	2.51µM*	30.2
Cc1ccc2c(c1)N(C(=O)N1CCC(C(=O)NCc3cccc(Br)c3)CC1)CCO2	-1.1%	-1.3%	/	/	31.5%	-22.3
Cc1cc(C)c(C(=O)COc2cccnc2[N+](=O)[O-])cc1C	-21.0%	?	-28.8%	?	15.8µM*	-33.3
Cc1cccc(NC(=O)c2nc[nH]c2C(=O)Nc2cc(Br)ccc2F)c1	4.6%	-16.8%	-6.5%	/	/	-88.4*
O=C1CC(N2CCOCC2)C(=O)N1c1cccc(Cl)c1 (stereo unspecified)	-10.5%	10.0%	?	9.1%	?	29.9
C/C(=N\NC(=O)c1cc(O)ccc1O)c1cccc(NC(=O)c2cccc(Cl)c2)c1	-15.9%	21.7%	-15.9%	/	63.1µM*	32.0
O=C(CCNC(=O)c1ccc(Br)cc1)NC1CCCc2ccccc21 (stereo unspecified)	-0.9%	-6.1%	-12.4%	/	-1.5%	-81.2*
COc1ccc(C2=NCC(C)n3c2c2ccccc2[n+]3[O-])cc1 (stereo unspecified)	/	/	/	/	/	14.2
Cc1c(C(=O)N(C)C)sc2c1c(=O)n(-c1ccc(Cl)c(Cl)c1)c(=O)n2Cc1ccc(F)cc1	-5.4%	0.0%	/	/	4.7%	27.5
